# Source: PubChem BioAssay
# Activity calls are given as the source filed them.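 Rule for the calls, unless noted: active = fluorescence slope higher than the sample average by over 3 SD (cut at about -0.22 in these data, passing the limit was not always enough); inactive = the rest.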
# Key:
# [1] = inhibitors of TNFa-induced NFkB p65 translocation, primary screen, imaging, HUVEC, MLSMR starter and 10KST1 sets (AID 438;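 active = inhibition above 20% together with a positive visual image hit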;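 note: compound added about 3h40 before a 20 min TNFalpha stimulation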;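 for inhibition: signal is the nuclear over cytoplasmic p65 intensity ratio per well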); details: HUVEC TNFa-induced p65 nuclear translocation; cell count: measured here: nuclei count (cytotoxicity indicator), at 2.08 µM; inhibition: at 2 µM, stronger effect = higher value, 0% TNFa-plus-vehicle, 100% no-TNFa wells
# [2] = reduction of polyQ htt aggregates in cells – imaging, exon1htt(103Q)mCFP cells, high-content imaging, primary screen (AID 483;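 active = visual image review flags a hit and inhibition of aggregation exceeds 20%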;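 note: compound exposure lasted 3 days before fixation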;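 for nuclei count: percent of the per-plate median nuclei count of sample wells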); details: exon1htt(103Q)mCFP cell line, aggregate imaging, at 2 µM; inhibition of aggregation: stronger effect = higher value; nuclei count: measured here: cell count, toxicity
# [3] = endothelial E-selectin expression blockers – imaging, HUVEC, immunofluorescence, MLSMR starter and 10KST1 sets, primary screen (AID 487;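 active = visually confirmed hit in the image check and inhibition above 20%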;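 for inhibition: signal is fraction of cell area covered by stained E-selectin grains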;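 for nuclei count: 100% = median nuclei count of all wells on the same plate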); details: HUVEC TNFalpha-induced E-selectin immunofluorescence imaging, at 2 µM; inhibition: stronger effect = higher value; nuclei count: measured here: cell number, toxicity
# [4] = molecular target: Voltage-gated potassium channel subunit beta-2 (Rattus norvegicus) (UniProt P62483); test: inhibitors of rat Kvbeta2 reductase activity – biochemical, NADPH fluorescence, primary screen (AID 622); details: recombinant KvBeta, 4-cyanobenzaldehyde reduction, at 10 µM, stronger effect = higher value;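 note: slope of raw intensity against log time taken from 70 to 1610 s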
# [5] = molecular target: Voltage-gated potassium channel subunit beta-2 (Rattus norvegicus) (UniProt P62483); test: enhancers of rat Kvbeta2 NADPH turnover – biochemical, NADPH fluorescence, primary screen (AID 623;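 active = NADPH fluorescence slope more negative than the mean of all samples by about 3 SD, 99.7% confidence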;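 note: fluorescence intensity change per second fitted from 20 to 320 s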); details: Recombinant KvBeta, NADPH fluorescence decrease slope, 10 min; at 10 µM; stronger effect = lower value
# [6] = molecular target: Alpha-2C adrenergic receptor (Homo sapiens) (UniProt P18825); test: compounds altering alpha2C-coupled GIRK flux – cell-based, HEK293 alpha2C/GIRK1/2, thallium flux, primary screen (AID 624;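 active = fluorescence slope after compound addition differing from the mean of all screened samples at 99.7% confidence, in either direction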;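 note: slope of fluorescence ratio to pre-addition baseline per second over 15 to 24 s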); details: thallium flux BTC fluorescence, at 10 µM, actives lie on both sides
# [7] = blockers of RIG-like receptor reporter activation – cell-based, Sendai virus stimulus, luciferase, 10K MLSCN set, TLR/RLR signaling modifier project, primary screen (AID 602276;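 active = inhibition at or above 50% at 10 µM; inactive = inhibition below 50%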;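 note: firefly luciferase from ISG56 promoter only with Renilla not read in this screen; 0% = Sendai virus plus DMSO and 100% = medium plus DMSO without virus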); details: HEK293 RL24 IRF3 luciferase reporter, at 10 µM, stronger effect = higher value
# [8] = TLR3 IRF3 reporter activation blockers – cell-based, poly I:C stimulus, luciferase, 10K MLSCN set, primary screen (AID 602277;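 active = inhibition of the reporter signal at or above 50%; inactive = inhibition below 50%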); details: HEK293-TLR3 RL24 IRF3 luciferase reporter, at 10 µM, stronger effect = higher value
# Alpha-2C adrenergic receptor (Homo sapiens), sequence (P18825 whole entry, looked up): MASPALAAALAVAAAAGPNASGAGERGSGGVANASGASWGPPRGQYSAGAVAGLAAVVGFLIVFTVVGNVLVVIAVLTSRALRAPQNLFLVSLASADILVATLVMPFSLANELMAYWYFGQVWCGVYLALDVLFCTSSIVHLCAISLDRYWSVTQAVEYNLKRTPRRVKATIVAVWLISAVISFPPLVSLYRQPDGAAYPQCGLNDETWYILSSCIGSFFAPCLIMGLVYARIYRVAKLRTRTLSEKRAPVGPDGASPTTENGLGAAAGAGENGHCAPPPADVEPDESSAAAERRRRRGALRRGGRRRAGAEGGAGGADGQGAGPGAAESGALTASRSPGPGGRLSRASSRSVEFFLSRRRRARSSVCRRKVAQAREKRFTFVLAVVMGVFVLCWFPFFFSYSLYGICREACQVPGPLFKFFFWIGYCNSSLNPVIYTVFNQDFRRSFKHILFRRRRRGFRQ
# Voltage-gated potassium channel subunit beta-2 (Rattus norvegicus), sequence (P62483 whole entry, looked up): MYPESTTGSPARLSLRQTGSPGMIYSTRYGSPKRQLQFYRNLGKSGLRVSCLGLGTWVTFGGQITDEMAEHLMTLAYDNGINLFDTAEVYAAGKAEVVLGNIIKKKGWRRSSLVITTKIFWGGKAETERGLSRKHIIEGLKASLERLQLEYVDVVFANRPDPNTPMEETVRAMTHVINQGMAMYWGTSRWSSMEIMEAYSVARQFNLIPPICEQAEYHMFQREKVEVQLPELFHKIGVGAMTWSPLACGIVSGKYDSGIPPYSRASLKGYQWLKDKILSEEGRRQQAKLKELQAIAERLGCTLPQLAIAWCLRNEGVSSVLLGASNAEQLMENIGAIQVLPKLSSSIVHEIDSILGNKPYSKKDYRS
SMILES,cell count [1],inhibition [1],inhibition of aggregation [2],nuclei count [2],inhibition [3],nuclei count [3],fluorescence slope [4],NADPH fluorescence slope [5],slope [6],inhibition [7],inhibition [8]
O=C(Nc1cccc(Cl)c1)N1CCN(c2ncccn2)CC1,334,2% (inactive),21% (inactive),94.1%,19.1% (inactive),84.8%,-0.53 (inactive),4.6e-05 (inactive),0.00446 (inactive),-23.1% (inactive),-47% (inactive)
O=C(NCCc1ccccc1)C1CCCN(S(=O)(=O)c2cccs2)C1 (centres undefined),901,6.9% (inactive),-17.3% (inactive),111%,-27.2% (inactive),115%,-0.571 (inactive),-2.3e-05 (inactive),0.00585 (inactive),10.2% (inactive),23.9% (inactive)
O=C1C2C3C=CC(C3)C2C(=O)N1Cc1ccccc1 (centres undefined),480,-9.2% (inactive),-2.3% (inactive),102%,40.2% (inactive),74.3%,-0.618 (inactive),-6.1e-05 (inactive),0.00345 (inactive),-1.99% (inactive),-2.25% (inactive)
CSc1nc(N2CCOCC2)c2ccccc2n1,730,-29.3% (inactive),13.4% (inactive),80.7%,-56.6% (inactive),114%,-0.601 (inactive),-3.9e-05 (inactive),0.00469 (inactive),6.41% (inactive),-10.5% (inactive)
O=C(NCCN1CCCCCC1)c1ccc(N2CCCC2=O)cc1,561,-4.7% (inactive),23.6% (inactive),84.5%,60.4% (inactive),24.3%,-0.406 (inactive),-4.1e-05 (inactive),0.00534 (inactive),16.9% (inactive),17.9% (inactive)
Cn1c(=O)cc(OCCCC(=O)N2CCCCC2)c2ccccc21,372,8.3% (inactive),-21.8% (inactive),96.2%,-22.3% (inactive),112%,-0.578 (inactive),1.8e-05 (inactive),0.00683 (inactive),-4.34% (inactive),36.6% (inactive)
COc1cc(N=c2ssnc2Cl)cc(OC)c1,148,-7.4% (inactive),0.8% (inactive),74.7%,4.2% (inactive),82.2%,-0.557 (inactive),-8.9e-05 (inactive),0.0056 (inactive),-6.83% (inactive),8.97% (inactive)
COc1cc2c(C#N)c(N3CCN(c4ccccc4OC)CC3)nc(N)c2c(N)n1,660,0.7% (inactive),-14.7% (inactive),99.8%,-76.6% (inactive),109%,-0.178 (inactive),1.8e-06 (inactive),0.00562 (inactive),-0.302% (inactive),-36.5% (inactive)
CSc1ccccc1NC(=O)C1CCCO1 (centres undefined),842,4.5% (inactive),10.2% (inactive),105%,-73% (inactive),117%,-0.429 (inactive),0.000108 (inactive),0.00731 (inactive),-13.9% (inactive),-1.95% (inactive)
Nc1nc(CSc2nc3ccccc3[nH]2)nc(N2CCOCC2)n1,675,-17.6% (inactive),-0.7% (inactive),87.9%,-51% (inactive),111%,-0.449 (inactive),-3.7e-05 (inactive),0.00382 (inactive),3.37% (inactive),18.9% (inactive)
CC(=O)Nc1cccc(NC(=O)C2CCCN2C(=O)Nc2ccc(C)cc2)c1 (centres undefined),789,-3.2% (inactive),0.5% (inactive),89.4%,-3.5% (inactive),111%,-0.507 (inactive),-4.3e-06 (inactive),0.0061 (inactive),-9.54% (inactive),20.3% (inactive)
Cc1cc(C(=O)CSCCCn2c(=O)[nH]c3ccccc32)c(C)n1C,494,-3.3% (inactive),28.4% (inactive),84.7%,-68.3% (inactive),113%,-0.604 (inactive),-9.1e-06 (inactive),0.00689 (inactive),-10.6% (inactive),-5.21% (inactive)
CC(=O)n1nc(-c2ccco2)nc1SCc1ccccc1,573,2.8% (inactive),25.1% (inactive),100%,-122% (inactive),94.1%,-0.599 (inactive),1.3e-05 (inactive),0.00839 (inactive),-22.5% (inactive),-108% (inactive)
Cc1ccc(S(=O)(=O)NCCNC(=O)C2CCCNC2=O)cc1 (centres undefined),440,-0.4% (inactive),-9.8% (inactive),97.5%,-14.7% (inactive),121%,-0.584 (inactive),-7e-05 (inactive),0.00341 (inactive),16.4% (inactive),12.2% (inactive)
